Measurements taken from PubChem BioAssay (NCI).
The panel holds about 83,000 compounds, 20% with a hit somewhere; the sample as a whole holds those more often.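 Single-concentration screen, 48 h exposure, 96-well plates. Endpoint: percent growth. Below 10 = active.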 Activity calls are given as the source filed them.

Legend:
Experiment in all cases: NCI-60 one-dose screen, 48 h (100 = growth as untreated, 0 = no growth, -100 = all killed)
SR leukemia = conditions: 10 µM unless noted
RPMI-8226 leukemia = conditions: 10 µM unless noted
OVCAR-8 ovarian = conditions: 10 µM unless noted
OVCAR-5 ovarian = conditions: 10 µM unless noted
OVCAR-4 ovarian = conditions: 10 µM unless noted
SK-OV-3 ovarian = conditions: 10 µM unless noted
IGROV1 ovarian = conditions: 10 µM unless noted
OVCAR-3 ovarian = conditions: 10 µM unless noted
HS 578T breast = conditions: 10 µM
NCI/ADR-RES ovarian = conditions: 10 µM unless noted
T-47D breast = conditions: 10 µM unless noted
BT-549 breast = conditions: 10 µM unless noted
MDA-MB-435 melanoma = conditions: 10 µM unless noted
SW-620 colon = conditions: 10 µM unless noted
HCT-116 colon = conditions: 10 µM unless noted
HCC-2998 colon = conditions: 10 µM unless noted
KM12 colon = conditions: 10 µM unless noted
MCF7 breast = conditions: 10 µM unless noted

Measured: growth

CCOC(=O)c1ccccc1SC(C[N+](=O)[O-])c1ccccc1 (centres undefined)
inactive: SR leukemia 38.2% | OVCAR-8 ovarian 85.8% | OVCAR-5 ovarian 100% | OVCAR-4 ovarian 89.1% | SK-OV-3 ovarian 117% | IGROV1 ovarian 72.1% | OVCAR-3 ovarian 104% | HS 578T breast 104% | NCI/ADR-RES ovarian 112% | T-47D breast 60.6% | BT-549 breast 88.4% | SW-620 colon 55.8% | KM12 colon 91.6%
active: RPMI-8226 leukemia -41.5% | MDA-MB-435 melanoma -58.1% | HCT-116 colon 3.98% | HCC-2998 colon 8.62%

C#CC[C@@H]1C[C@]2(C)[C@H]3CC=C4[C@H]5[C@@H](C)[C@H](C)CC[C@]5(C(=O)NCCCN5CCN(CCCN)CC5)CC[C@@]4(C)[C@]3(C)CC[C@H]2C(C)(C)[C@H]1OC(C)=O
active: SR leukemia -5.62% | RPMI-8226 leukemia -52.1% | OVCAR-8 ovarian -58.3% | OVCAR-4 ovarian -17.5% | IGROV1 ovarian -60.5% | OVCAR-3 ovarian -73.7% | HS 578T breast -25.3% | BT-549 breast -3.81% | MDA-MB-435 melanoma -74.2% | SW-620 colon -51% | MCF7 breast -75.8% | HCT-116 colon -83.9% | HCC-2998 colon -34.1% | KM12 colon 1.28%
inactive: OVCAR-5 ovarian 29.4% | SK-OV-3 ovarian 115% | NCI/ADR-RES ovarian 61.7%

Fc1[nH]nc2ccc([C@@H]3Nc4ccc5[nH]ncc5c4[C@H]4C5CCC(C5)[C@@H]34)cc12 (some centres undefined)
inactive: SR leukemia 42% | RPMI-8226 leukemia 18.2% | OVCAR-8 ovarian 40% | OVCAR-5 ovarian 54.3% | OVCAR-4 ovarian 54.6% | SK-OV-3 ovarian 39.7% | IGROV1 ovarian 43.1% | HS 578T breast 34.8% | NCI/ADR-RES ovarian 15.2% | BT-549 breast 53.2% | SW-620 colon 23.9% | MCF7 breast 21.2% | HCT-116 colon 21% | HCC-2998 colon 58.2% | KM12 colon 20.7%
active: OVCAR-3 ovarian 1.83% | MDA-MB-435 melanoma -42.5%

COc1ccc(/C=c2\c(=O)n(-c3ccccc3)c3nn4c(n23)=NNC42CCCCC2)cc1
inactive: SR leukemia 115% | RPMI-8226 leukemia 107% | OVCAR-8 ovarian 95.1% | OVCAR-5 ovarian 113% | OVCAR-4 ovarian 106% | SK-OV-3 ovarian 95.5% | IGROV1 ovarian 88.5% | OVCAR-3 ovarian 95.9% | HS 578T breast 104% | NCI/ADR-RES ovarian 99.4% | BT-549 breast 97.3% | MDA-MB-435 melanoma 110% | SW-620 colon 103% | MCF7 breast 96.6% | HCT-116 colon 95.8% | HCC-2998 colon 107% | KM12 colon 102%

O=C(NNC(=S)Nc1ccccc1)c1ccc(Nc2ncnc3c2cnn3-c2cccc(Br)c2)cc1
inactive: SR leukemia 115% | RPMI-8226 leukemia 110% | OVCAR-8 ovarian 110% | OVCAR-5 ovarian 105% | OVCAR-4 ovarian 106% | SK-OV-3 ovarian 101% | IGROV1 ovarian 107% | OVCAR-3 ovarian 107% | HS 578T breast 105% | NCI/ADR-RES ovarian 105% | BT-549 breast 104% | MDA-MB-435 melanoma 105% | SW-620 colon 104% | MCF7 breast 103% | HCT-116 colon 98.9% | HCC-2998 colon 104% | KM12 colon 107%

C=C(CN1CC=CCC1)[C@@H]1CC[C@]2(C(=O)OC)CC[C@]3(C)[C@H](CC[C@@H]4[C@@]5(C)CC[C@H](OC(C)=O)C(C)(C)[C@@H]5CC[C@]43C)[C@@H]12
inactive: SR leukemia 69.4% | RPMI-8226 leukemia 50% | OVCAR-8 ovarian 103% | OVCAR-5 ovarian 118% | OVCAR-4 ovarian 91.3% | SK-OV-3 ovarian 103% | IGROV1 ovarian 91.8% | OVCAR-3 ovarian 92.5% | HS 578T breast 109% | NCI/ADR-RES ovarian 107% | BT-549 breast 85.6% | MDA-MB-435 melanoma 90.7% | SW-620 colon 102% | MCF7 breast 88.2% | HCT-116 colon 86.7% | KM12 colon 78.6%

COc1ccc(C2=Nn3c(nnc3-c3ccc(Cl)cc3N)SC2)cc1
inactive: SR leukemia 102% | RPMI-8226 leukemia 103% | OVCAR-8 ovarian 98.1% | OVCAR-5 ovarian 99.5% | OVCAR-4 ovarian 103% | SK-OV-3 ovarian 102% | IGROV1 ovarian 114% | OVCAR-3 ovarian 114% | HS 578T breast 113% | NCI/ADR-RES ovarian 115% | T-47D breast 88.1% | MDA-MB-435 melanoma 91.4% | SW-620 colon 108% | MCF7 breast 89.8% | HCT-116 colon 105% | HCC-2998 colon 120% | KM12 colon 110%

CN1CCN(Cc2ccc(NC(=O)c3cncc(C#Cc4ncc5ccccn45)c3)cc2C(F)(F)F)CC1
active: OVCAR-4 ovarian 7.89% | HS 578T breast 7.01% | SW-620 colon 1.35% | MCF7 breast -6.36% | HCT-116 colon -51.5% | KM12 colon 4.65%
inactive: SR leukemia 15.6% | RPMI-8226 leukemia 21.1% | OVCAR-8 ovarian 24.7% | OVCAR-5 ovarian 32.8% | SK-OV-3 ovarian 19.6% | IGROV1 ovarian 17.9% | OVCAR-3 ovarian 36.9% | NCI/ADR-RES ovarian 27.7% | BT-549 breast 39.3% | MDA-MB-435 melanoma 28.1% | HCC-2998 colon 48.6%

COc1cc(C)cc2oc3oc(=O)c(-c4csc(-c5cc6ccccc6oc5=O)n4)cc3c(=O)c12
inactive: SR leukemia 113% | RPMI-8226 leukemia 109% | OVCAR-8 ovarian 103% | OVCAR-5 ovarian 109% | OVCAR-4 ovarian 106% | SK-OV-3 ovarian 120% | IGROV1 ovarian 117% | OVCAR-3 ovarian 116% | HS 578T breast 120% | NCI/ADR-RES ovarian 105% | BT-549 breast 107% | MDA-MB-435 melanoma 105% | SW-620 colon 105% | MCF7 breast 101% | HCT-116 colon 106% | KM12 colon 107%

Fc1cnccc1-c1nc2ccc3[nH]ncc3c2c2c1CCCC2
active: SK-OV-3 ovarian -21.2% | HCT-116 colon 7.21%
inactive: SR leukemia 34.1% | RPMI-8226 leukemia 37.6% | OVCAR-8 ovarian 30.2% | OVCAR-5 ovarian 45.2% | OVCAR-4 ovarian 48.9% | IGROV1 ovarian 12.1% | OVCAR-3 ovarian 30.4% | HS 578T breast 10.8% | NCI/ADR-RES ovarian 32.3% | BT-549 breast 16.1% | MDA-MB-435 melanoma 10.4% | SW-620 colon 14.6% | MCF7 breast 34.7% | HCC-2998 colon 37.5% | KM12 colon 18.4%

Cc1[nH]n(C(=O)c2ccncc2)c(=O)c1N=Nc1ccc(O)c(C(=O)O)c1
inactive: SR leukemia 10.1% | RPMI-8226 leukemia 51.5% | OVCAR-8 ovarian 115% | OVCAR-5 ovarian 123% | OVCAR-4 ovarian 109% | SK-OV-3 ovarian 108% | IGROV1 ovarian 94.7% | OVCAR-3 ovarian 105% | HS 578T breast 96.2% | NCI/ADR-RES ovarian 110% | T-47D breast 132% | MDA-MB-435 melanoma 126% | SW-620 colon 105% | MCF7 breast 109% | HCT-116 colon 75.3% | HCC-2998 colon 117% | KM12 colon 104%

COC(=O)c1cc2oc(/C=N/NC(=O)c3cc4oc(-c5cccc(C(F)(F)F)c5)cc4[nH]3)cc2n1Cc1ccccc1
inactive: SR leukemia 33% | RPMI-8226 leukemia 85.6% | OVCAR-8 ovarian 75.2% | OVCAR-5 ovarian 107% | OVCAR-4 ovarian 104% | SK-OV-3 ovarian 110% | IGROV1 ovarian 89.6% | OVCAR-3 ovarian 111% | HS 578T breast 87.5% | NCI/ADR-RES ovarian 97.9% | T-47D breast 94.4% | MDA-MB-435 melanoma 99.6% | SW-620 colon 106% | HCT-116 colon 67.6% | HCC-2998 colon 90.5% | KM12 colon 88.3%

C#CC[C@@H]1C[C@]2(C)[C@H]3CC=C4[C@H]5[C@@H](C)[C@H](C)CC[C@]5(C(=O)NCCCCCCCCN)CC[C@@]4(C)[C@]3(C)CC[C@H]2C(C)(C)[C@H]1OC(C)=O
inactive: OVCAR-5 ovarian 108% | SK-OV-3 ovarian 116% | IGROV1 ovarian 50.9% | HS 578T breast 101% | NCI/ADR-RES ovarian 65.9% | BT-549 breast 93.7% | HCC-2998 colon 58.4%
active: SR leukemia 3.43% | RPMI-8226 leukemia -45.8% | OVCAR-8 ovarian -33.6% | OVCAR-4 ovarian -0.477% | OVCAR-3 ovarian -91.5% | MDA-MB-435 melanoma -62.4% | SW-620 colon -61.9% | MCF7 breast -80.4% | HCT-116 colon -99.4% | KM12 colon 0.426%

Cc1ccc(-c2cnc3sc4ccc(Cl)cc4n23)cc1
inactive: SR leukemia 111% | RPMI-8226 leukemia 98.6% | OVCAR-8 ovarian 103% | OVCAR-5 ovarian 106% | OVCAR-4 ovarian 86.9% | SK-OV-3 ovarian 75.7% | IGROV1 ovarian 81% | OVCAR-3 ovarian 101% | HS 578T breast 110% | NCI/ADR-RES ovarian 94.6% | BT-549 breast 100% | MDA-MB-435 melanoma 105% | SW-620 colon 89.7% | HCT-116 colon 89% | KM12 colon 96.5%

CC[C@H](Nc1nc(N)nc(C2CC2)c1C#N)c1nc2cccc(NCc3ccc(C(=O)NO)cc3)c2c(=O)n1-c1ccccc1
active: SR leukemia -0.809% | RPMI-8226 leukemia 4.07% | OVCAR-8 ovarian 1.08% | OVCAR-4 ovarian 8.75% | SK-OV-3 ovarian -9.63% | IGROV1 ovarian 2.3% | OVCAR-3 ovarian 9.13% | T-47D breast -5.53% | MDA-MB-435 melanoma 7.07% | HCT-116 colon -59.8% | HCC-2998 colon 0.531% | KM12 colon 8.71%
inactive: OVCAR-5 ovarian 14.8% | HS 578T breast 13.5% | NCI/ADR-RES ovarian 45.8% | BT-549 breast 33.3% | SW-620 colon 11.6%

C[C@@H](C[C@H](CC1CC1)c1ccccc1)c1ccc2ccccc2c1
inactive: SR leukemia 106% | RPMI-8226 leukemia 98.8% | OVCAR-8 ovarian 106% | OVCAR-5 ovarian 107% | OVCAR-4 ovarian 96.1% | SK-OV-3 ovarian 117% | IGROV1 ovarian 101% | OVCAR-3 ovarian 113% | HS 578T breast 108% | NCI/ADR-RES ovarian 105% | BT-549 breast 106% | MDA-MB-435 melanoma 102% | SW-620 colon 93.6% | MCF7 breast 108% | HCT-116 colon 98.6% | HCC-2998 colon 101% | KM12 colon 103%

C#CC[C@@H]1C[C@]2(C)[C@H]3CC[C@@H]4[C@H]5C(C(=C)C)CC[C@]5(C(=O)NCCN(CCN)CCN)CC[C@@]4(C)[C@]3(C)CC[C@H]2C(C)(C)[C@H]1OC(C)=O (some centres undefined)
inactive: RPMI-8226 leukemia 58.3% | OVCAR-8 ovarian 72.1% | OVCAR-5 ovarian 63.3% | OVCAR-4 ovarian 21.7% | SK-OV-3 ovarian 105% | IGROV1 ovarian 98% | OVCAR-3 ovarian 48.7% | HS 578T breast 115% | NCI/ADR-RES ovarian 95.4% | BT-549 breast 110% | MDA-MB-435 melanoma 84.8% | SW-620 colon 15.2% | HCC-2998 colon 81.1% | KM12 colon 60%
active: SR leukemia -0.547% | MCF7 breast -59.9% | HCT-116 colon 2.57%
